Assay results as given in ChEMBL document CHEMBL3988442, “University of Dundee, Small-Polar-MMV Screening Library” (2021).
The campaign covered roughly 53,000 compounds. About 900 (1.7%) showed an effect of 50% or more. The list comes from a sample in which strong results are over-represented; it also holds similar structures and randomly drawn compounds.

Each molecule was assayed on Mycobacterium tuberculosis (assay: Cornell - Phenotypic assay to identify agents that inhibit growth of Mycobacterium tuberculosis). Conditions: 10 mM as filed; unlikely as a test dose.
Format: functional
Design: scale not given: direction of the effect not stated beside the values

Structure (SMILES) | Percent Effect
CCOCCC1(CNC(=O)c2ccncc2)CCC1 | 19.62%
C[C@@H]1CN(C(=O)c2cc(COc3ccc4c(c3)OCO4)[nH]n2)C[C@H](C)O1 | 3.14%
CC(C)CC(=O)N1CC(=O)N(Cc2ccco2)CC(O)C1 (configuration not stated) | -16.35%
Cc1cc(C)n(C2CN(Cc3noc(C4CC4)n3)C2)n1 | 7.043%
O=S(=O)(NCCNc1cc(-n2cccc2)ncn1)c1cccs1 | 51.47%
CCN1N=C(C(=O)N2CCCC(c3nc(C)c(C)s3)C2)CCC1=O (configuration not stated) | -28.99%
Cc1cc2c(cc1Cl)C=CC1(CCN(CC(=O)N3CCOCC3)CC1)O2 | -15.66%
Cc1nccc(-c2cccc(NCC(=O)N3CCOCC3)c2)n1 | 9.914%
CCCS(=O)(=O)N1CCN(c2ccnc(N3CCCC3)n2)CC1 | -0.1963%
COCCn1c2c(ccc1=O)CCN(C(=O)C1CC=CC1)CC2 | 18.02%
Cc1ccc(-c2nc(CN3CCn4c(C)nnc4C3)co2)cc1 | -23.96%
COc1c(CNCC(O)c2ccccc2F)c(C(C)C)nn1C (configuration not stated) | -39.06%
CCc1nccn1C1CCCN(C(=O)c2csc(COC)n2)C1 (configuration not stated) | 19.86%
O=C(c1cc(COc2ccc3c(c2)OCO3)[nH]n1)N1CCCC(O)C1 (configuration not stated) | 44.89%
CSc1cccc(CN(C)C(=O)c2cccc(C3CCCNC3)c2)c1 (configuration not stated) | 36.25%
COC(=O)c1ccoc1CN(C)CC(=O)NC1CC1 | 9.025%
CCOc1ccccc1CCNC(=O)NCC(O)c1ccsc1 (configuration not stated) | 26.35%
O=C(c1cc(C2CC2)[nH]n1)N1CCN(Cc2ccc(Cl)cc2)CC1 | -11.68%
Cc1cc(C)n(CCNc2ncnc3c2NC(=O)CN3)n1 | 18.99%
COc1ccc(Br)c(NC(=O)NCc2ncnn2C)c1 | -5.732%
O=C(CNc1ccc(OC2CCOC2)cc1)NCc1ccc(F)cc1 (configuration not stated) | 70.37%
Cc1cc(-c2ccc(=O)n(CCNC(=O)C3CCCCC3)n2)c(C)o1 | 6.455%
Cc1nc(CCNC(=O)NC(C)c2ccc3c(c2)OCCO3)cs1 (configuration not stated) | -7.5%
CN(C)C(=O)CNC(=O)c1ccn(-c2ccc3ccccn23)n1 | 8.811%
CCc1nnc(Nc2cc(C)nc(C3CCN(c4ccncn4)C3)n2)s1 (configuration not stated) | -19.2%
Cn1ccnc1-c1ccc(NC[C@H]2CCc3ccccc3O2)nn1 | 35.04%

Structure (SMILES) | Percent Effect
CCN1CCC2(CC1)CN(CCO)c1ccccc12 | -37.58%
Br.COc1ccc(C(=O)CN(C2=NCCCCC2)c2ccccc2)cc1 | 15.77%
Cc1cccnc1CCNCC1(O)CCCN(CC2CCCCC2)C1=O (configuration not stated) | -24.48%
COc1ccc(NC(=O)c2nc(C)sc2C(C)C)cn1 | 41.95%
Cc1cc2c(cc1Cl)C=CC1(CCN(C(=O)N3CCOCC3)CC1)O2 | 23.79%
CC(NC(=O)c1cn(CCC2CCCCC2)nn1)c1cnn(C)c1 (configuration not stated) | -6.193%
CC(C)Cn1nc2ccc(S(=O)(=O)N3CCC(C)CC3)cn2c1=O | 2.551%
COc1ccc(C2CN(c3ncccn3)CCN2C(C)=O)cc1 (configuration not stated) | -24.16%
Cn1ccc(NC(=O)CN2CCC(Oc3cnccn3)CC2)n1 | -4.083%
Cc1cccc(COc2ccc(C(C)NC(=O)CNC(N)=O)cc2)c1 (configuration not stated) | 14.07%
O=C(NCC(F)(F)F)c1coc(COc2cccc(F)c2)n1 | 71.66%
COc1ccc(S(=O)(=O)N2CCCC3(CCCN3S(C)(=O)=O)C2)cc1 (configuration not stated) | 103.2%
O=C(NCCNc1ncccn1)C1CCN(C(=O)NC2CC2)CC1 | -5.946%
CC(c1nc(C(C)(C)C)no1)N1CCN(CC(=O)N2CCOCC2)CC1 (configuration not stated) | 7.513%
CC1CCCCN1C(=O)COc1nc(Cc2ccc(F)cc2)no1 (configuration not stated) | -36.23%
Cc1ccc(CN(CC(=O)NCC2CCOC2)c2ccc(F)cc2)o1 (configuration not stated) | 104.7%
COc1cccc(CC(C)NC(=O)NCc2ccn(C)c2)c1 (configuration not stated) | 85.29%
O=S(=O)(Cc1ccccc1)NCCNc1ccc(-n2cccc2)nn1 | 12.63%
Cc1noc(C)c1CN1C[C@@H](C(=O)O)[C@H](c2ccccc2)C1 | 23.54%
Cc1noc(NC(=O)c2ccc(F)cc2)n1 | 2.649%
Cc1ccc(CN2CCCC2(C(N)=O)c2cnccn2)c(C)c1 (configuration not stated) | -1.756%
O[C@@H]1C[C@H]2CN(Cc3ccsc3)[C@@H](Cc3ccccc3)CN2C1 | 57.45%
CCOCC(=O)N1CCC(CSCc2ccco2)CC1 | 34.18%
Cc1ccc(-c2nnc(CN3CC(n4cc(C)cn4)C3)o2)cc1 | 82.45%
O=S1(=O)C[C@@H]2[C@H](C1)N(Cc1cc(Cl)cc(Cl)c1)CCN2CC1CC1 | 85.08%
CCN(CC)c1ccc(NS(=O)(=O)c2cncc(F)c2)cn1 | 62.74%
